The list is not random: actives were taken first. Their share in the collection is about 3.3%.
MBD2 inh: inhibitors of MBD2 binding to methylated DNA, primary screen, biochemical, TR-FRET, DNA-binding domain, human; Methyl-CpG-binding domain protein 2 (Homo sapiens), Q9UBB5; inhibition, % at 4.4 µM; actives 0.31% (n = 370,000); MBD2 binding to methylated oligonucleotide; AID 686964, 2013; in the data active = inhibition above about 13%
Target sequence (Q9UBB5 whole entry, looked up, the tested form may be a part): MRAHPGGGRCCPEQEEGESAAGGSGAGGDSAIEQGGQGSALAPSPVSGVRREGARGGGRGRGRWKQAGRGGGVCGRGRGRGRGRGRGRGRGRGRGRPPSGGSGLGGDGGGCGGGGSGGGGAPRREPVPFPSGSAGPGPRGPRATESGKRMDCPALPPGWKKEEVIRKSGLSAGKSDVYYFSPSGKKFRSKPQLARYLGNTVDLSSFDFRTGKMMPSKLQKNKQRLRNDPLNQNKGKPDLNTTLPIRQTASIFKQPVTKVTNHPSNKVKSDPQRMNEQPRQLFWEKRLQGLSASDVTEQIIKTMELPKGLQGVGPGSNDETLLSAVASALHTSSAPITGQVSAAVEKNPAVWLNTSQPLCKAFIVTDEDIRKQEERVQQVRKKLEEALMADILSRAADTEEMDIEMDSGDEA
PRMT1 FP inh: PRMT1 methyltransferase inhibitors, primary screen, biochemical, fluorescence polarization | recombinant PRMT1, activity-based probe fluorescence polarization | inhibition, % at 2.79 µM | actives 1.3% (n = 370,000) | AID 652257, 2013;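 active = inhibition above about 21% made by adding two undisclosed values, limit read from the data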
PfGluPho inh: PfG6PD enzyme inhibitors, primary screen, biochemical, fluorescence intensity, uHTS; actives 0.78% (n = 350,000); PfGluPho enzyme, NADPH resazurin-diaphorase fluorescence; inhibition, % at 20 µM;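 active = inhibition reaching at least a set limit at 20 µM in the primary screen, cut at about 59% in these data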
UHRF1 MBD2 ctr: UHRF1 methylated DNA binding inhibitors, primary screen, counter-screen for MBD2 inhibitor project, biochemical, TR-FRET, human UHRF1, single concentration. E3 ubiquitin-protein ligase UHRF1 (Homo sapiens), Q96T88. actives 0.75% (n = 370,000). AID 687016, 2013. UHRF1 binding to methylated oligo. inhibition, % at 4.4 µM; in the data active = inhibition above about 21%;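 note: UHRF1 SRA domain binding a hemimethylated CpG hairpin DNA probe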
PfM18AAP inh: PfM18AAP inhibitors, malaria aminopeptidase, primary screen, biochemical, QFRET, recombinant enzyme | M18 aspartyl aminopeptidase (Plasmodium falciparum 3D7) | H-Glu-NHMec fluorogenic cleavage | inhibition, % at 7.35 µM | actives 1.2% (n = 290,000) | AID 1822, 2009;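 active = inhibition above the campaign mean inhibition over all tested compounds plus 3 SD, cut at about 28% in these data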
PRMT1 inh conf: PRMT1 methyltransferase inhibitors, confirmation, biochemical, fluorescence polarization, triplicate; shares compounds with PRMT1 FP inh; recombinant His-PRMT1, activity-based probe fluorescence polarization; inhibition, % at 2.79 µM; actives 42% (n = 3,300);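 active = mean inhibition across replicates above the hit cutoff derived for the earlier primary screen, cut at about 22% in these data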
Numbers stand for hits; 0 = inactive; - = no result given.

SMILES | MBD2 inh | PRMT1 FP inh | PfGluPho inh | UHRF1 MBD2 ctr | PfM18AAP inh | PRMT1 inh conf
O=C(CSc1nnc(-c2cccnc2)n1-c1ccc(Cl)cc1)Nc1ccc(S(=O)(=O)Nc2nccs2)cc1 | 0 | 0 | - | 0 | - | -
CCOC(=O)C1=C(CSc2nc(-c3ccccc3)ccc2C#N)OC(N)=C(C#N)C1c1cccnc1 (stereo not drawn) | 0 | 41 | 0 | 0 | 0 | 26
Cc1ncc([N+](=O)[O-])n1Cc1ccc(Br)cc1 | 0 | 0 | 0 | 0 | 0 | -
O=C(CSc1oc(-c2ccco2)nc1S(=O)(=O)c1ccccc1)NCC1CCCO1 (stereo not drawn) | 0 | 0 | 0 | 0 | 0 | -
OCCN(CCO)c1nc(N2CCCCC2)c2nc(N(CCO)CCO)nc(N3CCCCC3)c2n1 | 0 | 57 | 0 | 0 | 0 | 75
CN=Cc1sc2ccccc2c1O | 0 | 52 | 0 | 0 | 0 | 27
CC1=C[C@]2(CN(CC3CC3)C3=N[C@H](c4ccccc4)CC(=O)N32)n2c(=O)n(-c3ccccc3)c(=O)n2C1 | 0 | 0 | - | 0 | - | -
Cc1cccc(-c2nnc(C(C)Nc3cccc(C(=O)NC4CC4)c3)o2)c1 (stereo not drawn) | 0 | 0 | 0 | 0 | - | -
O=C(CNC(=O)N1CC(=O)Nc2ccccc21)Nc1ccc(Cl)cc1 | 0 | 0 | 0 | 0 | 0 | -
Cc1ccc(CNS(=O)(=O)c2ccc(CN3C(=O)c4cccnc4C3=O)cc2)o1 | 0 | 26 | 0 | 0 | 0 | 0
O=C1CC(c2ccccc2)Oc2cc(O)cc(O)c21 (stereo not drawn) | 0 | 0 | 0 | 0 | - | -
CCN(CC(=O)Nc1c(F)cccc1F)C(=O)CN1C(=O)C2CCCCC2C1=O (stereo not drawn) | 0 | 0 | 0 | 0 | - | -
O=C(COc1ccccc1)Nc1ccc(S(=O)(=O)Nc2ccccn2)cc1 | 0 | 31.5 | 0 | 0 | 0 | 0
O=C1CCC/C(=N/NC(=O)c2sc3ccccc3c2Cl)C1 | 0 | 85 | 0 | 0 | 0 | 0
Cc1ccc(/C=C/C(=O)Nc2cccc3cccnc23)o1 | 0 | 59 | 0 | 0 | 0 | 23
Cc1nc2sccn2c(=O)c1S(=O)(=O)NCC1CCN(Cc2ccc(Cl)cc2)CC1 | 0 | 0 | 0 | 0 | - | -
COC(c1ccccc1)(c1ccccc1)C(Oc1nccc(C)n1)C(=O)O (stereo not drawn) | 0 | 0 | 0 | 0 | 0 | -
Oc1c(C=Nc2ccccc2)sc2ccccc12 | 0 | 59 | 0 | 0 | 0 | 32
O=C(OC12CCCN(C1)/C(=C/c1ccc(Cl)cc1)C2)C1CCCCC1 (stereo not drawn) | 0 | 0 | - | 0 | - | -
CCCS(=O)(=O)N1CCN=C1SCc1ccc(F)cc1 | 0 | 0 | 0 | 0 | 0 | -
Cc1ccc(C(=O)/C=C\C(=O)c2ccc(C)cc2)cc1 | 0 | 40.0 | 0 | 0 | 0 | 56.7
COC(=O)Nc1ccc(SCC(=O)c2ccc(Cl)cc2)cc1 | 0 | 69 | 0 | 0 | 0 | 55
COC(=O)c1c(NC(=O)CCC(=O)O)sc2c1CCCCC2 | 0 | 0 | 0 | 0 | 0 | -
COC(=O)[C@]12C[C@H](CC(=O)N3CCOCC3)C(=O)N(Cc3ccc4c(c3)OCO4)C1=C[C@H](C(C)(C)C)O[C@@H]2C | 0 | 0 | - | 0 | - | -
CCCCN(C)C(=O)c1nc2ccccn2c1CN1CCN(C(=O)c2cccs2)CC1 | 0 | 0 | 0 | 0 | 0 | -
SMILES | MBD2 inh | PRMT1 FP inh | PfGluPho inh | UHRF1 MBD2 ctr | PfM18AAP inh | PRMT1 inh conf
O=C(CCC(=O)c1cccs1)NCCc1ccc(F)cc1 | 0 | 26 | 0 | 0 | - | 0
CCN(Cc1ccccc1)c1ccc(/C=C(\C#N)c2ccccn2)cc1 | 0 | 57 | 0 | 0 | 0 | 0
Cc1ccc(-c2csc3nc(C)n(-n4cccc4)c(=O)c23)o1 | 0 | 26.1 | 0 | 0 | 0 | 0
CCCOC(=O)c1ccc(NC(=O)CSC2=Nc3ccccc3C3CC=NN23)cc1 (stereo not drawn) | 0 | 35 | 0 | 0 | 0 | 0
COC1OC(COCc2ccccc2)C2OC(C)(C)OC2C1O (stereo not drawn) | 0 | 0 | - | 0 | - | -
COC(=O)[C@]12C[C@H](CC(=O)N3CCN(C(=O)c4ccco4)CC3)C(=O)N(Cc3ccco3)C1=C[C@H](COCc1ccccc1)O[C@@H]2C | 0 | 0 | - | 0 | - | -
O=S(=O)(CS(=O)(=O)c1ccc(Br)cc1)c1ccc(Br)cc1 | 0 | 0 | - | 0 | - | -
CCN(C[C@H]1[C@@H](c2ccc(C3=CCCC3)cc2)[C@H](CO)N1C(=O)c1cccnc1)S(=O)(=O)c1ccccc1[N+](=O)[O-] | 0 | 0 | - | 0 | - | -
CC1=CC(=O)C(C(C)C)=C/C1=N/OC(=O)c1cccc([N+](=O)[O-])c1 | 0 | 0 | 0 | 0 | 0 | -
CC(=O)c1cccc(S(=O)(=O)NC2CCSc3ccccc32)c1 (stereo not drawn) | 0 | 31 | 0 | 0 | 0 | 0

Screening results as filed in PubChem BioAssay.
